# Results from the antibiotic and cytotoxicity screens of Wong et al. (2023).
# The campaign covered roughly 39,000 compounds. About 1,500 (3.8%) were called active. The list comes from a sample in which actives are over-represented; it also holds similar structures and randomly drawn compounds.
# Test system: HSkMC (human skeletal muscle cells)
# Assay: cytotoxicity call (relative viability < 0.9)
# Conditions: 10 µM
row,SMILES,cytotoxicity call
1,C=CC[C@@H](CC(=O)N(CCO)Cc1ccccc1)C(=O)NC[C@H](OC(=O)[C@@H](CC=C)Cc1ccc(F)cc1)c1ccccc1,active
2,C[C@@H]1CN([C@@H](C)CO)C(=O)c2c(c3ccccc3n2C)-c2ccccc2CO[C@@H]1CN(C)Cc1cccc(F)c1,inactive
3,C[C@@H]1CCCCO[C@@H](CN(C)C(=O)Nc2cccc3ccccc23)[C@H](C)CN([C@@H](C)CO)C(=O)c2cc(NS(=O)(=O)c3cn(C)cn3)ccc2O1,inactive
4,C[C@@H]1CN([C@@H](C)CO)C(=O)c2cccc(NC(=O)Nc3ccc(C(F)(F)F)cc3)c2O[C@@H]1CN(C)Cc1ccc(Cl)c(Cl)c1,active
5,COc1ccc2c3c([nH]c2c1)[C@@H](CO)N(CC1CCCCC1)C[C@]13CN(C1)C(=O)Nc1cccc(c1)F,inactive
6,COCC#Cc1cnc2c(c1)C(=O)N([C@H](C)CO)C[C@H](C)[C@@H](CN(C)C(=O)Nc1ccccc1OC)O2,inactive
7,C[C@@H]1CN([C@H](C)CO)C(=O)c2cccc(NS(=O)(=O)c3ccc(F)cc3)c2O[C@@H]1CN(C)C(=O)Nc1cccc2ccccc12,inactive
8,COc1ccc(S(=O)(=O)N(C)C[C@@H]2Oc3ccc(NC(=O)c4ccncc4)cc3CC(=O)N([C@@H](C)CO)C[C@H]2C)cc1,inactive
9,C[C@@H](NC(=O)C[C@H]1CC[C@@H](NC(=O)CN2CCOCC2)[C@H](CO)O1)c1ccccc1,inactive
10,COc1ccc(NC(=O)Nc2ccc3c(c2)[C@H]2C[C@H](CC(=O)NCc4ccncc4)O[C@H](CO)[C@H]2O3)cc1,inactive
11,C[C@@H]1CCCCO[C@H](CN(C)C(=O)Cc2ccccc2)[C@@H](C)CN([C@H](C)CO)C(=O)c2cc(NC(=O)C3CCCCC3)ccc2O1,inactive
12,CCO[C@H]1OC(C(=O)N2CCN(C)CC2)=C[C@@H](c2coc3ccccc3c2=O)[C@@H]1CCCOC(=O)NCCCCCC(=O)NO,inactive
13,Cc1ccc(-c2csc(-c3ccc(C(F)(F)F)cc3)n2)cc1,inactive
14,CCCCCCCCNC(C)C(O)c1ccc(SC(C)C)cc1 (configuration not stated),active
15,C[C@@H]1CN([C@H](C)CO)C(=O)c2cccc(NS(=O)(=O)c3ccc(Cl)cc3)c2O[C@@H]1CN(C)Cc1ccc(Oc2ccccc2)cc1,inactive
16,C[C@@H]1CN([C@@H](C)CO)C(=O)CCCn2cc(nn2)CO[C@@H]1CN(C)Cc1ccc2c(c1)OCCN2C,inactive
17,CC(C)NC(=O)Nc1cccc2c1O[C@@H](CN(C)C(=O)NC1CCCCC1)[C@@H](C)CN([C@@H](C)CO)C2=O,inactive
18,COc1ccc(S(=O)(=O)Nc2ccc3c(c2)CC(=O)N([C@H](C)CO)C[C@@H](C)[C@@H](CN(C)Cc2ccc(Oc4ccccc4)cc2)O3)cc1,active
19,COc1ccc(S(=O)(=O)Nc2ccc3c(c2)C(=O)N([C@@H](C)CO)C[C@@H](C)[C@@H](CN(C)C(=O)NC2CCCCC2)OCCCC[C@H](C)O3)cc1,inactive

row,SMILES,cytotoxicity call
1,COc1ccccc1C#Cc1cnc2c(c1)C(=O)N([C@@H](C)CO)C[C@@H](C)[C@@H](CN(C)S(=O)(=O)c1cn(C)cn1)O2,inactive
2,C[C@@H]1CCCCO[C@@H](CN(C)C(=O)Nc2ccc(C(F)(F)F)cc2)[C@@H](C)CN([C@H](C)CO)C(=O)c2cc(NS(=O)(=O)c3ccc(Cl)cc3)ccc2O1,inactive
3,C[C@@H]1CCCCO[C@@H](CN(C)Cc2ccc(Cl)c(Cl)c2)[C@@H](C)CN([C@H](C)CO)C(=O)c2cc(NS(=O)(=O)c3ccccc3)ccc2O1,inactive
4,C[C@@H]1CN([C@H](C)CO)C(=O)c2cc(NS(=O)(=O)c3ccc(Cl)cc3)ccc2O[C@@H](C)CCCCO[C@H]1CN(C)Cc1ccc(C(F)(F)F)cc1,active
5,CN1CCN(C(=O)C[C@@H]2C=C[C@H](NS(=O)(=O)c3cccc(F)c3)[C@H](CO)O2)CC1,inactive
6,Cc1ccc(S(=O)(=O)N(C)C[C@@H]2OCCCC[C@H](C)Oc3ccc(NC(=O)Nc4c(C)noc4C)cc3C(=O)N([C@H](C)CO)C[C@H]2C)cc1,inactive
7,C[C@H](CO)N1C[C@H](C)[C@@H](CN(C)CC2CC2)Oc2c(NC(=O)Nc3cccc4ccccc34)cccc2C1=O,inactive
8,C[C@H]1CN([C@@H](C)CO)C(=O)Cc2cc(NC(=O)Nc3ccc(C(F)(F)F)cc3)ccc2O[C@@H]1CN(C)C(=O)Nc1ccc(C(F)(F)F)cc1,inactive
9,Clc1ccc(CSC(Cn2ccnc2)c2ccc(Cl)cc2Cl)cc1.O=[N+]([O-])O (configuration not stated),active
10,C[C@H]1CN([C@@H](C)CO)C(=O)Cc2cc(NC(=O)C3CCCCC3)ccc2O[C@@H]1CN(C)Cc1ccc(Cl)c(Cl)c1,inactive
11,C[C@@H]1CN([C@@H](C)CO)C(=O)Cc2cc(NS(=O)(=O)c3ccc(F)cc3)ccc2O[C@@H]1CN(C)Cc1ccc(Oc2ccccc2)cc1,active
12,C[C@@H]1CN([C@@H](C)CO)C(=O)Cc2cc(NC(=O)Nc3ccc(F)cc3)ccc2O[C@@H]1CN(C)S(C)(=O)=O,inactive
13,CC(C)(C)[S@@](=O)N1Cc2cc(C(=O)N3CCc4ccccc4C3)nc(-c3cccc(-c4ccncc4)c3)c2[C@H]1CCO,inactive
14,Cn1cc(-c2ccno2)c(C(=O)O)n1,inactive
15,C[C@@H]1CN([C@@H](C)CO)C(=O)c2cc(NC(=O)NC3CCCCC3)ccc2O[C@@H](C)CCCCO[C@H]1CN(C)CC1CCCCC1,inactive
16,C[C@H](CO)N1C[C@H](C)[C@H](CN(C)C(=O)CN2CCOCC2)Oc2ncc(C#C[C@@H](C)O)cc2C1=O,inactive
17,C[C@H](CO)N1C[C@H](C)[C@@H](CN(C)C(=O)CCCN(C)C)OCCCC[C@H](C)Oc2ccc(NC(=O)Nc3ccc(C(F)(F)F)cc3)cc2C1=O,inactive
18,C[C@H]1CN([C@@H](C)CO)C(=O)c2cc(NC(=O)Nc3ccccc3)ccc2O[C@H]1CN(C)Cc1ccc(Cl)c(Cl)c1,active
19,CCCCCCCCCCCCCCCC[N+](C)(C)CCN(Cc1ccc(OC)cc1)c1ncccn1,active

row,SMILES,cytotoxicity call
1,COc1ccc(S(=O)(=O)Nc2ccc3c(c2)C(=O)N([C@H](C)CO)C[C@H](C)[C@@H](CN(C)C(=O)NC2CCCCC2)OCCCC[C@H](C)O3)cc1,inactive
2,C[C@@H]1CCCCO[C@@H](CN(C)C(=O)c2ccccc2)[C@@H](C)CN([C@@H](C)CO)C(=O)c2cc(NC(=O)CCC(F)(F)F)ccc2O1,inactive
3,C=CCOC(=O)[C@H]1[C@@H]2C(=O)O[C@@H](c3ccccc3)[C@@H](c3ccccc3)N2[C@@H](c2ccc(OCCOC(=O)[C@H]3C[C@H]4C(=O)NCC(=O)N4[C@H]3c3ccc(O)cc3)cc2)[C@]12C(=O)Nc1ccc(I)cc12,inactive
4,COc1ccc(S(=O)(=O)Nc2ccc3c(c2)CC(=O)N([C@@H](C)CO)C[C@@H](C)[C@H](CN(C)Cc2ccc(Cl)c(Cl)c2)O3)cc1,inactive
5,COc1ccccc1-c1ccc2c(c1)O[C@@H](CN(C)S(=O)(=O)c1ccccc1)[C@H](C)CN([C@@H](C)CO)S2(=O)=O,inactive
6,C[C@H](CO)N1C[C@H](C)[C@H](CN(C)C(=O)Nc2ccc(F)cc2)OCCCC[C@H](C)Oc2ccc(NS(=O)(=O)c3ccccc3)cc2C1=O,inactive
7,COc1ccc(CN(C)C[C@@H]2OCCCC[C@H](C)Oc3ccc(NC(=O)C4CCCCC4)cc3C(=O)N([C@@H](C)CO)C[C@@H]2C)cc1,inactive
8,C[C@@H]1CCCCO[C@H](CN(C)Cc2ccc(Cl)c(Cl)c2)[C@@H](C)CN([C@@H](C)CO)C(=O)c2cc(NS(=O)(=O)c3ccc(Cl)cc3)ccc2O1,active
9,C[C@H](CO)N1C[C@H](C)[C@@H](CN(C)Cc2ccccc2)Oc2c(NC(=O)Nc3ccc(C(F)(F)F)cc3)cccc2C1=O,inactive
10,C[C@@H]1CN([C@@H](C)CO)C(=O)c2c(c3ccccc3n2C)-c2ccccc2CO[C@@H]1CN(C)S(=O)(=O)c1ccc(C(F)(F)F)cc1,inactive
11,C[C@H](CO)N1C[C@H](C)[C@H](CN(C)C(=O)Nc2ccc(F)cc2)Oc2ccc(NC(=O)CCCCCC(=O)Nc3ccccc3N)cc2C1=O,inactive
12,C[C@H](CO)N1C[C@H](C)[C@@H](CN(C)CC2CCCCC2)Oc2ccc(NC(=O)Nc3ccc(C(F)(F)F)cc3)cc2C1=O,inactive
13,C[C@@H]1CCCCO[C@H](CN(C)Cc2ccc(Cl)c(Cl)c2)[C@@H](C)CN([C@H](C)CO)C(=O)c2cc(NC(=O)NC3CCCCC3)ccc2O1,inactive
14,C[C@@H]1CN([C@@H](C)CO)C(=O)c2cc(C#CC3(O)CCCC3)cnc2O[C@@H]1CN(C)C(=O)Cc1ccccc1,inactive
15,C[C@H]1CN([C@@H](C)CO)S(=O)(=O)c2ccc(C#CCC3CCCC3)cc2O[C@@H]1CN(C)C(=O)c1cnccn1,inactive
16,C#CC1(OC(C)=O)CCC2C3CCC4=CC(OC(C)=O)CCC4C3CCC21C (configuration not stated),inactive
17,C[C@H]1CN([C@@H](C)CO)S(=O)(=O)c2ccc(C3=CCCC3)cc2O[C@@H]1CN(C)C(=O)c1cnccn1,inactive
18,CCC(C)n1ncn(-c2ccc(N3CCN(c4ccc(OCC5COC(Cn6cncn6)(c6ccc(Cl)cc6Cl)O5)cc4)CC3)cc2)c1=O.Cl.Cl (configuration not stated),inactive
19,C[C@H](CO)N1C[C@H](C)[C@@H](CN(C)CC2CCCCC2)OCCCC[C@H](C)Oc2ccc(NC(=O)Nc3ccc4c(c3)OCO4)cc2C1=O,inactive
